Three molecules from PubChem BioAssay can be followed below.

As a reminder, the inhibition is the relative decrease from the control value, in per cent.

Assay [1] is described as follows: SU-DIPG-VI glioma cell viability, MIPE4.0 library, CellTiter-Glo luminescence, qHTS (AID 1347066; cut-off not given, nearly all actives have AC50 up to about 30 µM;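 note: cells exposed to compound for 48 hours before readout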). To be noted: CellTiter-Glo ATP luminescence. In general terms: In ATP-based viability assays light output follows the ATP content of the culture.
A short description of assay [2]: sensitizers of A549 cells to miR-34 induction, primary screen, imaging, A549 dox-inducible miR-34, nuclei and caspase counts (AID 1347080). To be noted: A549 miR-34 inducible, Hoechst nuclei count, 48 h.
A short description of assay [3]: survival rescue of mitochondrial mutant cells in low glucose, primary screen, MELAS cybrids, Rieske KO mouse fibroblasts, CellTiter-Glo (AID 1508586;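 active = mean z-score across replicates of 1.96 or higher in either the MELAS or the Rieske mutant cell line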;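 note: z relative to plate mean and SD of compound and empty wells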).
The target in assay [4] is NAD(+) hydrolase SARM1 (Homo sapiens) (UniProt Q6SZW1). Briefly: SARM1 TIR NADase inhibitors, cell lysate, NAD-Glo luminescence (AID 1508614;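 active = compound whose remaining NAD level is above about 45 nM, limit read from the data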;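 note: higher remaining NAD means stronger inhibition of SARM1 NADase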). As to conditions: SAM-TIR HEK293T lysate NADase, at 1 µM, stronger effect = higher value.
NAD(+) hydrolase SARM1 (Homo sapiens), sequence (Q6SZW1 whole entry, looked up): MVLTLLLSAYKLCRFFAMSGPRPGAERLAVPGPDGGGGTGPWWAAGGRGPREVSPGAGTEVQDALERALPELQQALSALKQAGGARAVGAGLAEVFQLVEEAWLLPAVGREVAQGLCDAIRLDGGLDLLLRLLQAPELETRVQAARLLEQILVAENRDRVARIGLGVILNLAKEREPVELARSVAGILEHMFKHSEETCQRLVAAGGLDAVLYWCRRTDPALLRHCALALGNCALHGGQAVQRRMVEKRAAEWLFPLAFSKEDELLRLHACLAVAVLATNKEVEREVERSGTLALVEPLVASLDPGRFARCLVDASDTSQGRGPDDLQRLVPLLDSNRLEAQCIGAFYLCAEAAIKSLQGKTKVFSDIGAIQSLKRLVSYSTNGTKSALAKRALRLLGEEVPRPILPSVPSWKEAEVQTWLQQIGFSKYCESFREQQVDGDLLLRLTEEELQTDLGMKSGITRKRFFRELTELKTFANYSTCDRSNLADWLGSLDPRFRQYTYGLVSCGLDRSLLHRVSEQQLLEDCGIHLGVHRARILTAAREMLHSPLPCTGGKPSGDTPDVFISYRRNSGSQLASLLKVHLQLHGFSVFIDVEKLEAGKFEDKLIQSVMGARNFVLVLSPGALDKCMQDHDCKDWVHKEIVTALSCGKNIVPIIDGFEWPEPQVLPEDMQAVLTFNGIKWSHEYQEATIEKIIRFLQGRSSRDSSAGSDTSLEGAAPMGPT
The nature of assay [5]: viability rescue of complex I mutant cybrids, primary screen, cell-based, galactose medium, ATP luminescence (AID 1645843;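 active = z-score of at least 1.8 in each of two replicates, scored against plate mean and spread of sample wells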;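 note: positive z means more ATP and so rescue of galactose-driven cybrid death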). To be noted: complex I mutant cybrid cells, 72 h, stronger effect = higher value.
Assay [6] in a line: LFS_MB_P medulloblastoma growth inhibition, cell-based, chromothripsis tumors, cisplatin or BGB combos (AID 1671449; in the data active = inhibition above about 80%;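 note: cells exposed for 96 hours; 0% = vehicle DMSO and 100% = killing by high DMSO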). As to conditions: LFS_MB_P medulloblastoma cells.
The nature of assay [7]: HDN33 neuroblastoma growth inhibition, cell-based, chromothripsis tumors, cisplatin or BGB combos (AID 1671450; in the data active = inhibition above about 80%;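 note: cells exposed to compound for four days; 0% = vehicle DMSO and 100% = cell killing by high DMSO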). To be noted: HDN33 neuroblastoma cells, stronger effect = higher value.
The nature of assay [8]: ICB984 medulloblastoma cell growth inhibition, synergistic combos for chromothripsis tumors, cisplatin or BGB combos (AID 1671451; call rule not given here;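 note: cells exposed for 96 hours before readout; 0% = vehicle DMSO and 100% = killing by high DMSO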). As to conditions: ICB984 medulloblastoma cells, drug combinations, stronger effect = higher value.
Assay [9] in a line: LFS_MB_1R medulloblastoma cell growth inhibition, synergistic combos for chromothripsis tumors, cisplatin or BGB combos (AID 1671452; in the data active = inhibition above about 80%;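 note: cells exposed for 96 hours before readout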). To be noted: LFS_MB_1R medulloblastoma cells, stronger effect = higher value.
The nature of assay [10]: HTB85 osteosarcoma cell growth inhibition, synergistic combos for chromothripsis tumors, BGB or cisplatin IC20 combos (AID 1671453; in the data active = inhibition above about 80%;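 note: cells exposed for 96 hours before readout; 0% = vehicle DMSO and 100% = high DMSO killing control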). As to conditions: HTB85 osteosarcoma cells, drug combinations, stronger effect = higher value.
Assay [11] is described as follows: CRL2098 osteosarcoma cell growth inhibition, synergistic combos for chromothripsis tumors, BGB or cisplatin IC20 combos (AID 1671454; in the data active = inhibition above about 80%;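 note: cells exposed for 96 h before readout; 0% = vehicle DMSO and 100% = killing by high DMSO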). As to conditions: CRL2098 osteosarcoma cells, drug combinations, stronger effect = higher value.
Assay [12] can be described thus: HD-MB03 medulloblastoma cell growth inhibition, synergistic combos for chromothripsis tumors, BGB or cisplatin IC20 combos (AID 1671455; in the data active = inhibition above about 83%;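 note: 0% = vehicle DMSO and 100% = high DMSO as cytotoxic control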). To be noted: HD-MB03 medulloblastoma cells, stronger effect = higher value.
Assay [13] is described as follows: phospholipid biosynthesis inhibitors in animal cells, primary screen, cell-based, LOPAC library, screen 4 (AID 1347384; call rule not given here). As to conditions: phospholipid biosynthesis inhibition screen, at 10 µM.
Assay [14] addresses Mitogen-activated protein kinase 7 (Homo sapiens) (UniProt Q13164). Briefly: ERK5 transactivation activators in reporter cells, primary screen, cell-based, HTS (AID 1508626;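 active = luciferase signal above three times the same-plate solvent-only control wells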;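 note: luciferase driven by Gal4-ERK5 fusion binding five Gal4 sites before minimal TATA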). As to conditions: HeLa Gal4-ERK5 transactivation, 18 h, at 5 µM, stronger effect = higher value.
Assay [15] is described as follows: inhibitors of Cryptococcus chitosan production, flow cytometry, Cibacron Brilliant Red staining (AID 1347148; call rule not given here;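 note: compound exposure lasted three days at 37 degrees C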). As to conditions: Cryptococcus neoformans chitosan, stronger effect = lower value; at 10 µM unless noted.
[16] abbreviates: stronger effect = lower value, cell number ratio, induced over uninduced.
The mark [17] stands for this setting: measured here: relative caspase fold change +Dox/-Dox.
Setting [18] is: measured here: total cells with miR-34 induction, stronger effect = lower value.
[19] abbreviates: measured here: total cells without miR-34 induction.
[20] abbreviates: MELAS cybrid survival, CellTiter-Glo 48 h, stronger effect = higher value.
The mark [21] stands for this setting: Rieske KO mouse fibroblast survival, CellTiter-Glo 72 h.
Where [22] appears, read: measured here: combination with BGB IC40, at 0.05 µM.

SMILES strings stand for the structures. Several values for one entry are separate records, joined by “and”; a condition that tells them apart may be missing. Equal values may be shown once. Records with an inconclusive call do not appear. Activity calls are given as the source filed them.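 Rule for the calls, unless noted: active = compounds whose cell count with miR-34 switched on is under 0.7 times the count with it off; inactive = the rest.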

Mitogen-activated protein kinase 7 (Homo sapiens), sequence (Q13164 whole entry, looked up, the tested form may be a part): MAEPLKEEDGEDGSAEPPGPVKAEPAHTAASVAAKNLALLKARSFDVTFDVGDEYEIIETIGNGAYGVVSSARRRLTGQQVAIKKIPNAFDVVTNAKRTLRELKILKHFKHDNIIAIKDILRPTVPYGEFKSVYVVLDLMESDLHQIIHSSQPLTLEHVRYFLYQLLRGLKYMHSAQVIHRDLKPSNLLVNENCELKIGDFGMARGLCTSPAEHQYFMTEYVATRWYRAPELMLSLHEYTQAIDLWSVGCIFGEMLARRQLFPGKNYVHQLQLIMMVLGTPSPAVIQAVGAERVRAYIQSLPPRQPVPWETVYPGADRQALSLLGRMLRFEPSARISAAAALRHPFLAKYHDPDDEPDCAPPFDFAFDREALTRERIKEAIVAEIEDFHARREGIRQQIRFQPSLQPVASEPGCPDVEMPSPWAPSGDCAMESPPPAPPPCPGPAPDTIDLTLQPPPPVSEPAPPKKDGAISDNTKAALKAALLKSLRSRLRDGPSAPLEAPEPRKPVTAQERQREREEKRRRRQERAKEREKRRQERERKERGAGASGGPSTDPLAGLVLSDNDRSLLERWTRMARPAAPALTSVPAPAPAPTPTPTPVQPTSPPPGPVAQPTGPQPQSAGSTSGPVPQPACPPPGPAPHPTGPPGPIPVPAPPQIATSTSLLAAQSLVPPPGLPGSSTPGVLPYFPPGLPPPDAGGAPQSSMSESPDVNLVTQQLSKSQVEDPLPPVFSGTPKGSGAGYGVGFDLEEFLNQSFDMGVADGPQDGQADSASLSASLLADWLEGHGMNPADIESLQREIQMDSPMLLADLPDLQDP

For `Cc1ccnc2c1NC(=O)c1cccnc1N2C1CC1`, in assay [1], the call was inactive. The fold change in [2] (setting [16]) is 0.867 (inactive) and 0.916 (inactive) and 0.818 (inactive); in assay [2] (setting [17]), 1 and 1.53 and 1.78. Also, the cell count in assay [2] (setting [18]) was 8040 and 8950 and 7970; in assay [2] (setting [19]), 9270 and 9770 and 9750. Besides, the z-score in assay [3] (setting [20]) is -0.331 (inactive) and -0.443 (inactive); in assay [3] (setting [21]), 0.346 and -0.451; in assay [5], 0.47 (inactive). Moreover, the remaining NAD in assay [4] is 10 nM (inactive). Moreover, the inhibition is 65.5% (inactive) in assay [6] (at 0.5 µM, stronger effect = higher value); -14.8% in assay [6] (measured here: combination with BGB IC20, at 0.005 µM); -23.6% in assay [6] (measured here: combination with BGB IC40, at 0.005 µM); -7.3% in assay [6] (setting [22]); 96.2% in assay [6] (measured here: combination with cisplatin, at 0.5 µM, stronger effect = higher value); -8.68% in assay [6] (measured here: combination with cisplatin, at 5 µM, stronger effect = higher value). Also, the inhibition in assay [7] (BGB combo, at 5 µM) was -9.4%; in [7] (at 0.5 µM), -11.8% (inactive); in [7] (cisplatin combo, at 5 µM), 24.4%; in assay [7] (measured here: with BGB IC20 combination, at 0.5 µM), -18.3%; in assay [7] (measured here: with cisplatin IC20 combination, at 0.5 µM) it was 0.871%; in [7] (single agent, at 5 µM), -21.1%. The inhibition in assay [8] (BGB IC20 combo, at 0.005 µM) is 7.31%; in assay [8] (BGB IC40 combo, at 0.005 µM), -7.13%; in assay [8] (BGB IC40 combo, at 0.05 µM), -20.9%; in [8] (at 0.5 µM), -20.4% (inactive); in assay [8] (cisplatin combo, at 0.05 µM), -24.3%; in assay [8] (cisplatin combo, at 0.5 µM) it was -22.4%. Moreover, the inhibition was -11% in assay [8] (cisplatin combo, at 5 µM); -28.4% in assay [8] (measured here: 5 uM single agent, at 5 µM); -9.83% (inactive) in assay [9] (at 0.5 µM); -16.2% in [9] (setting [22]); 15.1% in assay [9] (measured here: combination with cisplatin, at 0.5 µM); 29.5% in assay [9] (measured here: combination with cisplatin, at 5 µM). The inhibition in assay [10] (at 0.5 µM) was -11.8% (inactive); in assay [10] (measured here: with BGB IC20, at 0.5 µM) it was -22.9%; in assay [10] (measured here: with BGB IC20, at 5 µM), 53.6%; in assay [10] (measured here: with cisplatin IC20, at 0.5 µM), -9.99%; in [10] (measured here: with cisplatin IC20, at 5 µM), -37.2%; in assay [10] (single agent, at 5 µM), -7.51%. For the same molecule, the inhibition in [11] (at 0.5 µM) was -33.2% (inactive); in [11] (measured here: combination with BGB at IC20, at 0.5 µM), -9.42%; in [11] (measured here: combination with cisplatin at IC20, at 0.5 µM), -39.8%; in assay [12] (at 0.5 µM) it was -18.2% (inactive); in assay [12] (measured here: combo with BGB at IC20, at 0.5 µM) it was -13%; in assay [12] (measured here: combo with cisplatin at IC20, at 0.5 µM), -23.9%.

Turning to `COCCCC/C(=N\OCCN)c1ccc(C(F)(F)F)cc1`, the call in [1] and in assay [13] was inactive. The fold change in assay [2] (setting [16]) was 0.98 (inactive) and 0.926 (inactive) and 0.976 (inactive); in assay [2] (setting [17]) it was 1.02 and 0.609 and 0.939. Further, the cell count in assay [2] (setting [18]) was 9020 and 8820 and 7770; in assay [2] (setting [19]) it was 9200 and 9520 and 7960. Moreover, the z-score in assay [3] (setting [20]) is 0.622 (inactive); in assay [3] (setting [21]), -0.626; in assay [5], -0.665 (inactive) and -0.645 (inactive). In [4], the remaining NAD is 10 nM (inactive). In [14], the luciferase signal is 88 AU (inactive).

Regarding `Fc1ccc(C(c2ccc(F)cc2)N2CCN(C/C=C/c3ccccc3)CC2)cc1`, the molecule was called inactive in assay [1] and in assay [13]. Besides, in assay [15], the fold fluorescence was 3.48 [at 123.6 µM] (inactive). The z-score is -1.68 (inactive) and -0.773 (inactive) in assay [3] (setting [20]); -0.315 and -0.0521 in assay [3] (setting [21]); -1.04 (inactive) and -1.24 (inactive) and -2.23 (inactive) in assay [5]. Also, the remaining NAD in [4] was 10 nM (inactive). The luciferase signal in assay [14] was 116 AU (inactive).
